Measurements: PubChem BioAssay AID1159580 (chemical genetic matrix, 2015)
In all, about 5,500 compounds went through this assay and about 2,000 (36%) were called active. Roughly 18% stayed inconclusive and do not appear here. Cut-off read from the data, not from the text of the source: active = normalized growth mostly below about 0.91 (no sharp cut-off); inconclusive = no clear call, values can overlap the other calls; inactive = mostly above about 0.92. Some of the results follow.

Assay: chemical genetic growth profiling, strain panel (AID 1159580);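 note: tested at 20 µM; growth read once vehicle control cultures reached saturation at 30 °C; 1 = growth at the plate median or of vehicle wells; lower values mean less growth of the strain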
Settings: growth OD

Measured: normalized growth

CC(C)=CCC1=C(O)c2ccccc2C(=O)C1=O
inactive: S. cerevisiae deletion strains, locus YJR075W, strain HOC1, active compounds read low 1.03 | S. cerevisiae deletion strains, locus YKL009W, strain mrt4, active compounds read low 0.945 | S. cerevisiae deletion strains, locus YKL190W, strain CNB1, active compounds read low 0.951 | S. cerevisiae deletion strains, locus YLR039C, strain RIC1, active compounds read low 0.705 | S. cerevisiae deletion strains, locus YLR058C, strain SHM2, active compounds read low 0.954 | S. cerevisiae deletion strains, locus YLR102C, strain apc9, active compounds read low 0.963 | S. cerevisiae deletion strains, locus YLR113W, strain HOG1, active compounds read low 0.965 | S. cerevisiae deletion strains, locus YLR262C, strain YPT6, active compounds read low 0.733 | S. cerevisiae deletion strains, locus YLR330W, strain CHS5, active compounds read low 0.948 | S. cerevisiae deletion strains, locus YLR342W, strain FKS1 (second series), active compounds read low 0.844 | S. cerevisiae deletion strains, locus YLR371W, strain rom2, active compounds read low 0.939 | S. cerevisiae deletion strains, locus YLR418C, strain cdc73, active compounds read low 1.03 | S. cerevisiae deletion strains, locus YML016C, strain PPZ1, active compounds read low 0.958 | S. cerevisiae deletion strains, locus YML032C, strain rad52, active compounds read low 0.906 | S. cerevisiae deletion strains, locus YML124C, strain tub3, active compounds read low 0.935 | S. cerevisiae deletion strains, locus YMR078C, strain ctf18, active compounds read low 0.921 | S. cerevisiae deletion strains, locus YMR263W, strain SAP30, active compounds read low 1.01 | S. cerevisiae deletion strains, locus YMR307W, strain GAS1, active compounds read low 0.721 | S. cerevisiae deletion strains, locus YNL067W, strain RPL9B, active compounds read low 0.989 | S. cerevisiae deletion strains, locus YNL128W, strain TEP1, active compounds read low 0.945 | S. cerevisiae deletion strains, locus YNL153C, strain GIM3, active compounds read low 0.965 | S. cerevisiae deletion strains, locus YNL183C, strain NPR1, active compounds read low 0.914 | S. cerevisiae deletion strains, locus YNL233W, strain BNI4, active compounds read low 0.964 | S. cerevisiae deletion strains, locus YNL248C, strain rpa49, active compounds read low 0.974 | S. cerevisiae deletion strains, locus YNL298W, strain CLA4, active compounds read low 0.914 | S. cerevisiae deletion strains, locus YNL322C, strain KRE1, active compounds read low 0.934 | S. cerevisiae deletion strains, locus YNR052C, strain pop2, active compounds read low 0.918 | S. cerevisiae deletion strains, locus YOL012C, strain htz1 1.37 | S. cerevisiae deletion strains, locus YOL147C, strain pex11, active compounds read low 0.953 | S. cerevisiae deletion strains, locus YOR061W, strain CKA2, active compounds read low 0.953 | S. cerevisiae deletion strains, locus YOR069W, strain VPS5, active compounds read low 0.934 | S. cerevisiae deletion strains, locus YOR136W, strain idh2, active compounds read low 0.928 | S. cerevisiae deletion strains, locus YOR184W, strain ser1, active compounds read low 0.894 | S. cerevisiae deletion strains, locus YOR231W, strain MKK1, active compounds read low 0.966 | S. cerevisiae deletion strains, locus YOR316C, strain cot1, active compounds read low 0.968 | S. cerevisiae deletion strains, locus YPL055C, strain LGE1, active compounds read low 1.05 | S. cerevisiae deletion strains, locus YPL256C, strain CLN2, active compounds read low 1.02 | S. cerevisiae deletion strains, locus YPR119W, strain clb2, active compounds read low 0.967 | S. cerevisiae deletion strains, locus YPR163C, strain tif3, active compounds read low 0.957 | S. cerevisiae deletion strains, locus YPR167C, strain met16, active compounds read low 0.937 | S. cerevisiae deletion strains, strain wtn01, active compounds read low 0.951 | S. cerevisiae strains, strain wild type, active compounds read low 0.934
active: S. cerevisiae deletion strains, locus YKL068W, active compounds read low 0.887 | S. cerevisiae deletion strains, locus YKL085W, strain MDH1 (second series), active compounds read low 0.884 | S. cerevisiae deletion strains, locus YKL085W, strain MDH1, active compounds read low 0.884 | S. cerevisiae deletion strains, locus YKL160W, strain elf1, active compounds read low 0.741 | S. cerevisiae deletion strains, locus YKR001C, strain vps1, active compounds read low 0.788 | S. cerevisiae deletion strains, locus YKR026C, strain gcn3, active compounds read low 0.775 | S. cerevisiae deletion strains, locus YKR091W, strain srl3, active compounds read low 0.809 | S. cerevisiae deletion strains, locus YLL001W, strain dnm1, active compounds read low 0.598 | S. cerevisiae deletion strains, locus YLL026W, active compounds read low 0.808 | S. cerevisiae deletion strains, locus YLL041C, strain sdh2, active compounds read low 0.815 | S. cerevisiae deletion strains, locus YLR027C, strain aat2, active compounds read low 0.823 | S. cerevisiae deletion strains, locus YLR221C, strain rsa3, active compounds read low 0.819 | S. cerevisiae deletion strains, locus YLR258W, strain gsy2, active compounds read low 0.797 | S. cerevisiae deletion strains, locus YLR262C, strain YPT6 (second series), active compounds read low 0.334 | S. cerevisiae deletion strains, locus YLR268W, strain sec22, active compounds read low 0.879 | S. cerevisiae deletion strains, locus YLR320W, strain mms22, active compounds read low 0.741 | S. cerevisiae deletion strains, locus YLR342W, strain FKS1, active compounds read low 0.727 | S. cerevisiae deletion strains, locus YLR357W, strain rsc2, active compounds read low 0.837 | S. cerevisiae deletion strains, locus YLR370C, strain arc18, active compounds read low 0.806 | S. cerevisiae deletion strains, locus YLR384C, strain iki3, active compounds read low 0.818 | S. cerevisiae deletion strains, locus YML120C, strain ndi1, active compounds read low 0.759 | S. cerevisiae deletion strains, locus YMR058W, strain fet3, active compounds read low 0.651 | S. cerevisiae deletion strains, locus YMR125W, strain sto1, active compounds read low 0.884 | S. cerevisiae deletion strains, locus YMR129W, active compounds read low 0.773 | S. cerevisiae deletion strains, locus YMR205C, strain PFK2, active compounds read low 0.837 | S. cerevisiae deletion strains, locus YMR223W, strain ubp8, active compounds read low 0.864 | S. cerevisiae deletion strains, locus YMR231W, strain pep5, active compounds read low 0.791 | S. cerevisiae deletion strains, locus YNL071W, strain lat1, active compounds read low 0.837 | S. cerevisiae deletion strains, locus YNL209W, strain ssb2, active compounds read low 0.715 | S. cerevisiae deletion strains, locus YNL250W, strain rad50, active compounds read low 0.897 | S. cerevisiae deletion strains, locus YNL271C, strain bni1, active compounds read low 0.892 | S. cerevisiae deletion strains, locus YNL307C, strain MCK1, active compounds read low 0.904 | S. cerevisiae deletion strains, locus YNL322C, strain KRE1 (second series), active compounds read low 0.791 | S. cerevisiae deletion strains, locus YNR049C, strain mso1, active compounds read low 0.772 | S. cerevisiae deletion strains, locus YOL006C, strain TOP1, active compounds read low 0.29 | S. cerevisiae deletion strains, locus YOR001W, strain rrp6, active compounds read low 0.864 | S. cerevisiae deletion strains, locus YOR070C, strain gyp1, active compounds read low 0.821 | S. cerevisiae deletion strains, locus YOR080W, strain dia2, active compounds read low 0.789 | S. cerevisiae deletion strains, locus YOR083W, strain WHI5, active compounds read low 0.772 | S. cerevisiae deletion strains, locus YOR106W, strain vam3, active compounds read low 0.595 | S. cerevisiae deletion strains, locus YOR144C, strain elg1, active compounds read low 0.933 | S. cerevisiae deletion strains, locus YOR265W, strain rbl2, active compounds read low 0.822 | S. cerevisiae deletion strains, locus YOR270C, strain vph1, active compounds read low 0.294 | S. cerevisiae deletion strains, locus YOR290C, strain snf2, active compounds read low 0.778 | S. cerevisiae deletion strains, locus YPL051W, strain arl3, active compounds read low 0.657 | S. cerevisiae deletion strains, locus YPL078C, strain atp4, active compounds read low 0.678 | S. cerevisiae deletion strains, locus YPL106C, strain sse1, active compounds read low 0.816 | S. cerevisiae deletion strains, locus YPL240C, strain hsp82, active compounds read low 0.825 | S. cerevisiae deletion strains, locus YPL241C, strain CIN2, active compounds read low 0.925 | S. cerevisiae deletion strains, locus YPR141C, strain kar3, active compounds read low 0.839
